Measurements reported in PubChem BioAssay (NCI).
Compounds without any hit were thinned out: in the full panel of roughly 79,000, 15% have a hit. Active and inactive are the calls of the source. No stated cut-off is given here; in the data, active means growth inhibition above about 70%; inactive means the rest.

What was measured:
[1] = NCI Yeast Anticancer Drug Screen. Data for the rad52 strain (AID 147);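 further: 0% = growth of vehicle-treated control cultures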; settings: S. cerevisiae rad52 mutant growth inhibition, hits give high values
How it was run: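 Yeast strain carrying a DNA damage repair alteration was exposed to test compounds. Growth inhibition was measured relative to vehicle-treated controls.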

[2] = NCI Yeast Anticancer Drug Screen. Data for the rad50EPP+ strain (AID 151);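 further: 0% = growth of vehicle-treated control cultures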; settings: S. cerevisiae rad50 mutant strain, hits give high values
How it was run: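 Yeast strain carrying rad50 alteration (rad50EPP+) exposed to compounds; growth inhibition measured relative to vehicle-treated controls.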

[3] = NCI Yeast Anticancer Drug Screen. Data for the mgt1 strain (AID 153); settings: S. cerevisiae mgt1 mutant growth inhibition, hits give high values
How it was run: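 Yeast mgt1 strain (DNA repair/cell-cycle alteration panel) exposed to compounds; growth inhibition measured relative to vehicle-treated controls.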

[4] = NCI Yeast Anticancer Drug Screen. Data for the rad50 strain (AID 155);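 further: 0% = growth of vehicle-only cultures of the same strain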; settings: S. cerevisiae rad50 strain growth inhibition, hits give high values
How it was run: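 Vehicle-treated cultures provide the reference for the growth inhibition reported for compound-exposed, repair-deficient yeast.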

[5] = NCI Yeast Anticancer Drug Screen. Data for the mec2-1 strain (AID 157); settings: S. cerevisiae mec2-1 strain, hits give high values
How it was run: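 mec2-1 yeast strain, carrying an alteration in DNA damage repair or cell cycle control, was exposed to compounds; growth inhibition was measured relative to vehicle-treated controls.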

[6] = NCI Yeast Anticancer Drug Screen. Data for the sgs1 mgt1 strain (AID 161);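 further: 0% = growth of cultures given vehicle only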; settings: S. cerevisiae sgs1 mgt1 strain, hits give high values
How it was run: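 Compounds are added to genetically altered yeast, and growth is compared with cultures given vehicle alone to give percent inhibition.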

[7] = NCI Yeast Anticancer Drug Screen. Data for the CLN2oe strain (AID 163);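 further: 0% = growth of vehicle-only control cultures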; settings: S. cerevisiae CLN2oe strain, hits give high values
How it was run: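 Yeast cells carrying a defined cell-cycle control alteration were exposed to test compounds. Growth inhibition was scored against vehicle-treated control cultures.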

[8] = NCI Yeast Anticancer Drug Screen. Data for the cln2 rad14 strain (AID 165);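 further: 0% = growth equal to vehicle treated cultures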; settings: S. cerevisiae cln2 rad14 strain, hits give high values
How it was run: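 Yeast carrying cln2 and rad14 alterations (cell cycle control and DNA damage repair) were exposed to compounds. Growth inhibition was measured against vehicle-treated controls.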

[9] = NCI Yeast Anticancer Drug Screen. Data for the bub3 strain (AID 167); settings: S. cerevisiae bub3 mutant strain, hits give high values
How it was run: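 Mutant yeast screening strain plus compound; vehicle-treated cultures serve as the 0% inhibition reference.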

[10] = NCI Yeast Anticancer Drug Screen. Data for the wt2 strain (AID 169); settings: S. cerevisiae wt2 strain growth inhibition, hits give high values
How it was run: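 Yeast cells were exposed to test compounds, and growth inhibition was measured relative to vehicle-treated controls.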

[11] = NCI Yeast Anticancer Drug Screen. Data for the mlh1 strain (AID 171);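 further: 0% = growth of vehicle-treated control cultures of the same strain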; settings: S. cerevisiae mlh1 strain growth inhibition, hits give high values
How it was run: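 Yeast carrying a defined genetic alteration in DNA damage repair or cell cycle control were exposed to test compounds. Growth inhibition was measured relative to vehicle-treated controls.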

[12] = NCI Yeast Anticancer Drug Screen. Data for the sgs1 strain (AID 173);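 further: 0% = growth of vehicle-only control cultures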; settings: S. cerevisiae sgs1 mutant, hits give high values
How it was run: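 Yeast mutant strains carrying defined defects in DNA damage repair or cell cycle control were exposed to test compounds. Growth inhibition was scored against vehicle-treated controls.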

[13] = NCI Yeast Anticancer Drug Screen. Data for the mlh1 rad18 strain (AID 175); settings: S. cerevisiae mlh1 rad18 strain growth inhibition, hits give high values
How it was run: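 Growth inhibition of the yeast strain was measured after compound exposure and expressed relative to vehicle-treated controls. The strain carries defined defects in DNA damage repair.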

[14] = NCI Yeast Anticancer Drug Screen. Data for the rad18 strain (AID 177); settings: S. cerevisiae rad18 mutant growth inhibition, hits give high values
How it was run: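 Yeast carrying a defined DNA damage repair alteration were exposed to compounds. Growth inhibition was expressed relative to vehicle-treated controls.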

[15] = NCI Yeast Anticancer Drug Screen. Data for the wt1 strain (AID 149);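 further: 0% = growth of vehicle-treated wt1 cultures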; settings: S. cerevisiae wt1 strain (SPY 50644) growth inhibition, hits give high values
How it was run: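 Each compound is tested on wt1 yeast and the loss of growth versus vehicle gives the inhibition value.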

[16] = at 5.0 µM (retest, dose inferred, filed as 0.5)
[17] = at 50.0 µM (retest, dose inferred, filed as 5.0)

Measured: growth inhibition

O=C(COc1ccc(Cl)cc1Cl)NO
inactive: [1]; at 1.2 µM -5% | [1]; at 3.7 µM 0% | [1]; at 11.0 µM 8% | [1]; at 33.0 µM 28% | [1]; at 100.0 µM 69% | [2]; at 1.2 µM -5% | [2]; at 3.7 µM 0% | [2]; at 11.0 µM 12% | [2]; at 33.0 µM 35% | [3]; at 1.2 µM -5% | [3]; at 3.7 µM -5% | [3]; at 11.0 µM -5% | [3]; at 33.0 µM 4% | [3]; at 100.0 µM 58% | [4]; at 1.2 µM -4% | [4]; at 3.7 µM -4% | [4]; [16] -138% | [4]; at 11.0 µM 10% | [4]; at 33.0 µM 50% | [4]; [17] 46% | [5]; at 1.2 µM 1% | [5]; at 3.7 µM -1% | [5]; [16] -46% | [5]; at 11.0 µM 11% | [5]; at 33.0 µM 43% | [5]; [17] -14% | [6]; [16] -58% | [6]; [17] 15% | [6]; at 50.0 µM 59.1% | [7]; at 1.2 µM -3% | [7]; at 3.7 µM -2% | [7]; at 11.0 µM 1% | [7]; at 33.0 µM 14% | [7]; at 100.0 µM 63% | [8]; [16] -60% | [8]; [17] -22% | [8]; at 50.0 µM 30.5% | [9]; at 1.2 µM -9% | [9]; at 3.7 µM -9% | [9]; [16] -67% | [9]; at 11.0 µM 2% | [9]; at 33.0 µM 24% | [9]; [17] 10% | [10]; at 1.2 µM -3% | [10]; at 3.7 µM -2% | [10]; at 11.0 µM -4% | [10]; at 33.0 µM -1% | [10]; at 100.0 µM 50% | [11]; at 1.2 µM 5% | [11]; at 3.7 µM -9% | [11]; at 11.0 µM -2% | [11]; at 33.0 µM 9% | [11]; at 100.0 µM 65% | [12]; at 1.2 µM -3% | [12]; at 3.7 µM 1% | [12]; at 11.0 µM 3% | [12]; at 33.0 µM 48% | [13]; [16] -118% | [13]; [17] -32% | [13]; at 50.0 µM 67.1% | [14]; at 1.2 µM -3% | [14]; at 3.7 µM 4% | [14]; at 11.0 µM 9% | [14]; at 33.0 µM 19% | [14]; at 100.0 µM 66%
active: [2]; at 100.0 µM 79% | [4]; at 50.0 µM 96.5% | [4]; at 100.0 µM 77% | [5]; at 50.0 µM 98.4% | [5]; at 100.0 µM 98% | [9]; at 50.0 µM 88% | [9]; at 100.0 µM 74% | [12]; at 100.0 µM 98%

Oc1cccnc1[Se]
active: [15]; at 100.0 µM 99% | [2]; at 33.0 µM 74% | [2]; at 100.0 µM 96% | [3]; at 100.0 µM 99% | [4]; at 33.0 µM 98% | [4]; at 50.0 µM 99% | [4]; at 100.0 µM 99% | [5]; at 50.0 µM 97.5% | [5]; at 100.0 µM 98% | [8]; at 50.0 µM 99% | [9]; at 50.0 µM 99.2% | [10]; at 33.0 µM 97% | [10]; at 100.0 µM 99% | [11]; at 33.0 µM 98% | [11]; at 100.0 µM 99% | [12]; at 33.0 µM 98% | [12]; at 100.0 µM 99% | [13]; at 50.0 µM 98% | [14]; at 33.0 µM 94% | [14]; at 100.0 µM 99%
inactive: [15]; at 1.2 µM -2% | [15]; at 3.7 µM -3% | [15]; at 11.0 µM -4% | [15]; at 33.0 µM 46% | [2]; at 1.2 µM 1% | [2]; at 3.7 µM 9% | [2]; at 11.0 µM 33% | [3]; at 1.2 µM -4% | [3]; at 3.7 µM -3% | [3]; at 11.0 µM -2% | [3]; at 33.0 µM 68% | [4]; at 1.2 µM 2% | [4]; at 3.7 µM 6% | [4]; [16] -15% | [4]; at 11.0 µM 60% | [4]; [17] 55% | [5]; at 1.2 µM -3% | [5]; at 3.7 µM -5% | [5]; [16] -2% | [5]; at 11.0 µM -3% | [5]; at 33.0 µM 38% | [5]; [17] -10% | [7]; at 1.2 µM -3% | [7]; at 3.7 µM 3% | [7]; at 11.0 µM -8% | [7]; at 33.0 µM 2% | [7]; at 100.0 µM 37% | [8]; [16] 7% | [8]; [17] 6% | [9]; at 1.2 µM -6% | [9]; at 3.7 µM -7% | [9]; [16] -21% | [9]; at 11.0 µM -13% | [9]; at 33.0 µM -5% | [9]; [17] -18% | [9]; at 100.0 µM 63% | [10]; at 1.2 µM -5% | [10]; at 3.7 µM -9% | [10]; at 11.0 µM -15% | [11]; at 1.2 µM -2% | [11]; at 3.7 µM 2% | [11]; at 11.0 µM 11% | [12]; at 1.2 µM -1% | [12]; at 3.7 µM 21% | [12]; at 11.0 µM 11% | [13]; [16] 7% | [13]; [17] 59% | [14]; at 1.2 µM -2% | [14]; at 3.7 µM 3% | [14]; at 11.0 µM 20%
